# Screening data: PubChem BioAssay, National Center for Advancing Translational Sciences (NCATS)
# Rows were chosen to be rich in hits. Some 5.7% of all compounds tested hit in one or more screens of this group.
# HP1b binding inh: inhibitors of HP1-beta chromodomain binding to methylated histone tails; P83916; AlphaScreen HP1-beta / biotin-H3K9me3 peptide binding; Potency, µM (top dose mostly 114 µM), for inactives: at the top dose activity change, negative = inhibition, usual class: inhibitors; 390,000 tested, 0.56% active; AID 540317; further: potency means the concentration at half of the fitted maximal effect; nearly all actives have a fitted effect of over 70% in size
# Target sequence (P83916 whole entry, looked up): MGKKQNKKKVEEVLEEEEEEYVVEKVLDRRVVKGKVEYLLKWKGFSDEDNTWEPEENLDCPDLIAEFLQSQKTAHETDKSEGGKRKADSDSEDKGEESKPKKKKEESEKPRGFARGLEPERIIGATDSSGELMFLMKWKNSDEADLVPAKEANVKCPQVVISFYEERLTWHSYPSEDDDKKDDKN
#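 HP1-beta protein (50 nM final) preincubated 30 min at room temperature with biotinylated H3(1-18)K9me3 peptide (50 nM) in PBS pH 7.4, 0.01% Tween-20, then compound added for 30 min. AlphaScreen streptavidin donor/nickel chelate acceptor beads (10 ug/mL final), 30 min dark, luminescence read.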
# L3MBTL1 inh: inhibitors of human L3MBTL1 | AlphaScreen L3MBTL1–H3K9me1 peptide binding | Potency, µM (highest dose often 57.1 µM), for the others: at the top dose activity, negative = inhibition, usual class: inhibitors | 230,000 tested, 0.66% active | AID 485360; further: potency means the concentration at half of the fitted maximal effect; on the % scale 0 is the no-effect control and ±100 the full control effect; nearly all actives have a fitted effect of over 60% in size
#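 L3MBTL1 50 nM + b-AHA-H3(1-15)K9me1 75 nM, 30 min RT; compound added, 30 min RT; streptavidin donor/Ni-chelate acceptor beads 10 ug/mL each final, 30 min RT dark; AlphaScreen read.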
# JMJD2E inh: inhibitors of human JMJD2E histone demethylase; B2RXH2; JMJD2E catalytic domain, FDH-coupled NADH fluorescence (FDH is formaldehyde dehydrogenase); Potency, µM (series often up to 57.1 µM), for the others: top-dose activity change, negative = inhibition, usual class: inhibitors; 230,000 tested, 1.6% active; AID 2147; active means well fitted inhibition curve with a large enough effect, not every such curve was filed as active; inconclusive means small, poorly fitted or top-dose-only effect, or another doubt; inactive means no such curve, though single readings can be large or run the other way;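 further: potency means the concentration at half of the fitted maximal effect; 0% = wells with enzyme and -100% = buffer wells without enzyme; nearly all actives have a fitted effect of over 50% in size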
# BAZ2B block: inhibitors of human BAZ2B bromodomain | Q9UIF8 | AlphaScreen BAZ2B-H3K14Ac peptide displacement | Potency, µM (titrated, usually from 114 µM), without a hit: at the top dose activity change, negative = inhibition, hits mostly inhibitors | 360,000 tested, 4.4% active | AID 504333; further: potency means the concentration at half of the fitted maximal effect; on the % scale 0 is the no-effect control and ±100 the full control effect; nearly all actives have a fitted effect of over 60% in size
#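 AlphaScreen displacement of biotin-H3(5-23)K14Ac peptide (50 nM final) from BAZ2B (50 nM final) in PBS pH 7.4, 0.01% Tween-20; complex preformed 30 min RT, then compounds (top 110 uM) 30 min RT, beads 20 min dark.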
# PI5P4K alpha inh: PI5P4K alpha (human) kinase inhibition. max response, %. 330,000 tested, 1.2% active. P48426. PI5P4Kalpha enzyme, ADP-Glo luminescence, 60 min; active compounds read low; active means max response of -50% or lower; inconclusive means between -30% and -50%; inactive means -30% or higher; further: value at the top dose of about 77 µM; on the % scale 0 is the no-effect control and ±100 the full control effect
# Target sequence (P48426 whole entry, looked up): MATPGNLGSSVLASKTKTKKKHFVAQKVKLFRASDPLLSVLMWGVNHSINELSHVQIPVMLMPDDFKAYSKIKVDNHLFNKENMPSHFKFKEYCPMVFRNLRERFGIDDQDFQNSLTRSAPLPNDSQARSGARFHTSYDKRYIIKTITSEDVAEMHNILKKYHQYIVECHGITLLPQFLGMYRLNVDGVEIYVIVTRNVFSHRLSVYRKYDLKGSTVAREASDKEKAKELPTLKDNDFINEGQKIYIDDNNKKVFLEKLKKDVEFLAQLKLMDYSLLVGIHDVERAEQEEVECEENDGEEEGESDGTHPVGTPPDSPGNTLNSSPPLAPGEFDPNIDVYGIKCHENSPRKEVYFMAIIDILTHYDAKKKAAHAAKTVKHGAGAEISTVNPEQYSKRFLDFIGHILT
#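 Reactions run in 0.038 M HEPES pH 7.4, 0.28 mM EGTA, 0.1% CHAPS and 5% DMSO, with PI5P4Kalpha, substrate, compound and 5 microM ATP final, one hour at room temperature. Readout is ADP-Glo luminescence.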
# JMJD2A Tudor: inhibitors of human JMJD2A Tudor domain; Potency, µM (highest dose often 114 µM), for inactives: at the top dose activity change, negative = inhibition, most hits filed as inhibitors; AID 504339; AlphaScreen JMJD2A-Tudor / H3K4me3 peptide binding; 390,000 tested, 4.4% active; further: potency means the concentration at half of the fitted maximal effect; on the % scale 0 is the no-effect control and ±100 the full control effect; nearly all actives have a fitted effect of over 50% in size
# The depositor's hits bear a star; ? = inconclusive; . = no result given; [ ] = another dose, or the depositor's remark. Unless noted, the call rests on the fitted dose curve; in most records, active means well fitted inhibition curve with a large enough effect; inconclusive means small, poorly fitted or top-dose-only effect; inactive means no such curve, though single readings can be large or run the other way.
SMILES,HP1b binding inh,L3MBTL1 inh,JMJD2E inh,BAZ2B block,PI5P4K alpha inh,JMJD2A Tudor
COc1ccc(-n2c(=O)c3c(C)c(C)sc3n(Cc3ccc(F)cc3)c2=O)c(OC)c1,4%,.,2%,-36%,5,-27%
O=C(CSc1nncc(=O)[nH]1)NCc1ccccc1,0%,6%,-2%,?,-28,40µM*
S=c1nc[nH]c2c1[nH]c1ccc(Cl)cc12,72%,.,-1%,-1%,3,4.5µM*
COc1ccccc1N1CCN(c2ncnc3c2oc2ccccc23)CC1,17%,3%,2%,-33%,5,-25%
C=CCc1c(C)nc(C)nc1N/N=C/c1ccccc1O,14%,?,3.2µM*,50µM*,-3,?
CCOC(=O)N(C)c1c(CC)nc2c(OCc3ccc(Cl)cc3Cl)cccn12,.,.,.,.,-1,.
CCOC(=O)C1CCN(c2c([N+](=O)[O-])c(C(Cl)Cl)nn2-c2ccccc2)CC1,?,-24%,8%,?,.,?
Cc1ccnc(SCC(=O)c2cccc([N+](=O)[O-])c2)n1,32%,-2%,1%,-26%,-6,-6%
CC(C)COP(=O)(c1ccc(N(C)C)cc1)C(O)c1ccncc1 (centres undefined),25%,-2%,20µM*,0%,-3,5%
Cc1cccc(C)c1NC(=O)CSCC(=O)c1ccc(O)c(O)c1,17%,-3%,28µM*,?,-5,?
Cn1c(SCC(=O)Nc2nc3ccccc3s2)ncc(C(=O)Nc2ccc(Cl)cc2)c1=O,2%,.,.,-4%,.,-11%
CC(C(=O)Nc1ccc(N(C)C)cc1)N1C(=O)c2ccccc2S1(=O)=O (centres undefined),?,-5%,.,?,-5,45µM*
COc1ccc(S(=O)(=O)N2CCCCC2)cc1C(=O)Nc1cccc(C(F)(F)F)c1,25%[57 µM],.,.,5%,.,-10%
O=C1CCCC2=C1C1(CCOCC1)N=C(Nc1nc3ccccc3o1)N2,.,.,.,.,.,-23%
Cc1nnc(SCc2ccccc2Cl)c2cc3sccc3n12,62%,.,.,?,.,1%
Cc1ccc2oc(=O)c(S(=O)(=O)c3ccc(C(C)(C)C)cc3)cc2c1,53%,.,.,2%[57.1 µM],.,-8%
CCOC(=O)N1CCN(S(=O)(=O)c2ccc(C(=O)Nc3nnc(C4CC4)o3)cc2)CC1,51%,8%,?,22µM*,-1,50µM*
O=C(C[n+]1ccccc1)N/N=C/c1cc(Br)ccc1F,28%,-22%,.,71µM*,1,?
COc1ccc(-c2cnc3n2CCCCC3)cc1,4%,-20%,2%,-17%,4,-2%
Nc1ncnc(Sc2ncccn2)c1[N+](=O)[O-],31%,-1%[11.4 µM],?,79µM*,1,-20%
CC1=C(c2ccc(C)c(C)c2)S(=O)(=O)N(Cc2ccc(C(=O)NCc3ccc(C)cc3)cc2)C1=O,1%,.,.,-14%,.,-22%
O=C(CN1CCN(Cc2cccc3ccccc23)CC1)NCCc1ccccc1,28%,.,.,-17%,-3,-31%
O=C(CN1CCN(c2ccc(O)cc2)CC1)NCC(=O)Nc1ccc(F)c(F)c1F,?,-5%,.,-2%,-14,45µM*
Cc1ccc(COc2ccccc2C(=S)N2CCCC2)cc1,-12%,-9%,-6%,-26%,?,7%
Oc1cc2c(cc1O)[C@@H](c1ccccc1)CNCC2,29%,-4%,13%,-7%,-4,4%
SMILES,HP1b binding inh,L3MBTL1 inh,JMJD2E inh,BAZ2B block,PI5P4K alpha inh,JMJD2A Tudor
COC(=O)C1=C(C(=O)OC)SC(=C2C(=S)C(C)(C)N(C(=O)C(C)C)c3ccccc32)S1,7.1µM*,.,-11%,8.9µM*,.,11µM*
Cc1c(Cl)cccc1NC(=S)C(=C([O-])c1ccc(Cl)s1)[n+]1ccccc1,?,.,.,.,0,50µM*
COc1cc(C2c3c(oc4ccc(F)cc4c3=O)C(=O)N2Cc2ccc3c(c2)OCO3)ccc1O (centres undefined),20%,.,.,-2%,.,6%
C#CCOCCOCCOCCNc1nc(N2CCOCC2)nc(N2CCN(C(=O)[C@H](Cc3cc4ccccc4[nH]3)n3cc([C@@H](N)Cc4ccc(O)cc4)nn3)CC2)n1,-7%,-17%,8%,?,-2,?
Cc1ccc(C)c(C(=O)c2c(N)c(-c3nc(-c4ccc5c(c4)OCO5)cs3)c3ccccn23)c1,28%,.,.,13%,.,-15%
COc1cccc(N2CC(NC(=O)c3ccc4c(c3)OCO4)CC2=O)c1 (centres undefined),13%,.,.,-3%,.,0%
COc1cccc(CN2CC(C(=O)NCCC3=CCCCC3)CCC2=O)c1 (centres undefined),50%,.,.,-6%,9,-7%
Cc1c(Cl)c(-c2n[nH]c(=S)n2Cc2ccco2)nn1C,20%,.,-6%,-9%,2,8.9µM*
CCCOC(=O)Nc1ccc(N2CCCCC2)cc1,-30%,.,-2%,71µM*,.,?
Cc1ccc(NC(=O)CN2C(=O)S/C(=C/c3ccc(-c4cc(C(=O)O)ccc4C)o3)C2=O)cc1C,-68%,.,?,11µM*,.,11µM*
O=C1C=C(c2ccc(C(=O)O)cc2)C[C@@H](c2ccc3c(c2)OCO3)C1,1%,?,.,50µM*,?,79µM*
COc1ccc(CCNC(=O)Cn2nnc(-c3ccc(Cl)cc3)n2)cc1OC,40%,.,.,-14%,.,-5%
O=C(CSc1n[nH]c(-c2ccccc2)n1)Nc1ncccn1,37%,-2%,2%,-36%,-9,0%
Cc1cccc(Oc2ccc3c(c2)Oc2ccccc2NC3=O)c1,-15%,.,.,50µM*,.,50µM*
O=C(COC(=O)c1ccc([N+](=O)[O-])s1)Nc1ncc(C(F)(F)F)cc1Cl,?,?,20µM*,?,-26,?
CC1CCC(C(C)C)C(OP(=O)(c2ccccc2)C(O)c2ccncc2)C1 (centres undefined),35%,.,18µM*,-13%,2,-13%
C=CCOc1ccc(CNn2cn[nH]c2=S)cc1OC,24%,10%,2%,-1%,.,22µM*
N#C/C(=C\c1ccc(-c2cccc([N+](=O)[O-])c2)o1)C(=O)Nc1nc(-c2cccs2)cs1,18%,.,1%,-12%,-52*,-21%
CCn1c(=S)[nH]c2cc(Cl)ccc21,47%,.,0%,-8%,-4,-13%
CC1CC(=O)N(c2ccc(N(C)Cc3ccccc3)c([N+](=O)[O-])c2)C1=O (centres undefined),8%,.,-1%,11µM*,2,-10%
